Results on 40 molecules are retold here after PubChem BioAssay (Tox21).

Records with an inconclusive call do not appear. Calls of active or inactive are those of the source. The call rests on the fitted dose curve; in most records, active means well fitted activation curve with a large enough effect in the repeat runs; inconclusive means weak or mixed curves; inactive means flat fitted curve, though single readings scatter.
On the % scale 0 is the no-effect control and ±100 the full control effect.

A short description of the experiment: A CellTox Green Cytotoxicity Assay to monitor cytotoxicity in HEK293 cells - 40 hour (AID 1224871). Further: nearly all actives have a fitted effect of over 45% in size. Conditions: CellTox Green fluorescence; series mostly up to 76.8 µM; cytotoxicity increase: at the top concentration. From the text:
National Center for Advancing Translational Sciences [NCATS]
NIH Chemical Genomics Center [NCGC]
U.S. Environmental Protection Agency [EPA]
National Institutes of Environmental Health Sciences [NIEHS]
National Toxicology Program [NTP]
Cell-based models are critical for drug discovery. Determining the natural cytotoxic effects resulting from test compounds is an essential research activity. A CellTox Green Cytotoxicity Assay to monitor cytotoxicity in real time of continues cell culture during 40 hours of the compound treatment was used to screen Tox21 10K library compounds in Hek293 cells. CellTox Green Cytotoxicity Assay is a nonlytic, homogeneous, biofluorescent method to measure cytotoxicity in cell culture after experimental manipulation. The assay system uses a proprietary asymmetric cyanine dye that is excluded from viable cells but preferentially stains the dead cell's DNA. […] Viable cells produce no appreciable increases in fluorescence. Therefore, the fluorescence signal produced by the binding interaction with dead cell DNA is proportional to cytotoxicity.
The mixture of Hek293 cell suspension and reagents were dispensed at 600cells/6 ul/well in 1536-well tissue culture treated black solid bottom plates using a Multidrop dispenser. After the assay plates were incubated at a 37 C/5% CO2 incubator for 5 hours, 23 nL of compounds dissolved in DMSO, positive and negative controls was transferred to the assay plate by a pintool work station. The plates were incubated at 37 C for 40 hours. The fluorescence intensity were measured at 0h, 8h, 16h, 24h, 32h and 40h time points using ViewLux plate reader during compound treatment.
With `C=CC1(C)OC(=O)N(c2cc(Cl)cc(Cl)c2)C1=O` (stereo not given), the Potency result was “inactive”.

With `O=c1[nH]c2ccccc2n1C1CCNCC1`, the “cytotoxicity increase” value is 3.22% [at 35.3 µM] (inactive).

On to `O=P(O)(O)c1ccccc1`, for which the “cytotoxicity increase” value was -12.9% (inactive).

Regarding `BrCC1CO1` (stereo not given), the “cytotoxicity increase” value was 1.83% (inactive).

On to `N[C@@H]1C[C@H]1c1ccccc1`, for which the “cytotoxicity increase” value was -18.4% [at 35.3 µM] (inactive).

With `NC1(c2ccccc2)CCCCC1`, the “cytotoxicity increase” value is -7.24% (inactive).

Turning to `O=C(O)CBr`, the “cytotoxicity increase” value was -7.11% (inactive).

For the molecule `Brc1c(Br)c(Br)c(Br)c(Br)c1Br`, the cytotoxicity increase is 4.32% [at 6.97 µM] (inactive).

Regarding `CCNc1nc(NCC)nc(SC)n1`, the “cytotoxicity increase” value was -5.35% (inactive).

Take `ClCCCCl`: the “cytotoxicity increase” value was -10.2% (inactive).

In the case of `CN1COCN(Cc2cnc(Cl)s2)/C1=N\[N+](=O)[O-]`, the “cytotoxicity increase” value was -11.9% (inactive).

`BrCc1ccc(Br)cc1`: the “cytotoxicity increase” value was -1.27% (inactive).

Take `S=C=S`: the “cytotoxicity increase” value was -1.27% (inactive).

`CCC(C(N)=O)N1CCCC1=O` (stereo not given): the “cytotoxicity increase” value is 1.5% [at 35.3 µM] (inactive).

On to `CC(C)(C)C(=O)Cl`, for which the “cytotoxicity increase” value was -13.7% (inactive).

Consider `O=C(O)C(Cl)Br` (stereo not given), for which the “cytotoxicity increase” value is -5.2% (inactive).

Consider `COc1cccc(C=O)c1`, for which the “cytotoxicity increase” value was -5.89% (inactive).

For `CCN(CC)CCOC(=O)C(O)(c1ccccc1)c1ccccc1`, the “cytotoxicity increase” value is 0.435% [at 35.3 µM] (inactive).

Consider `O=C(NC(=O)c1c(F)cccc1F)Nc1cc(Cl)c(F)c(Cl)c1F`, for which the “cytotoxicity increase” value is -1.43% (inactive).

For `CCC1(c2ccccc2)C(=O)N(COC)C(=O)N(COC)C1=O`, the “cytotoxicity increase” value was -9.56% [at 35.3 µM] (inactive).

Consider `c1cncc([C@@H]2CCCCN2)c1`, for which the “cytotoxicity increase” value was 5.38% (inactive).

Regarding `O=S1(=O)OCCO1`, the “cytotoxicity increase” value was -1.13% (inactive).

`Cc1cccc2sc3nncn3c12`: the “cytotoxicity increase” value is -16.9% (inactive).

On to `O=c1[nH]oc2c1CCNC2`, for which the “cytotoxicity increase” value is 12.8% [at 35.3 µM] (inactive).

Regarding `CCOC(=O)c1ncn2c1CN(C)C(=O)c1c(I)cccc1-2`, the “cytotoxicity increase” value was -2.79% [at 35.3 µM] (inactive).

For the molecule `O=C(Cl)c1ccccc1`, the “cytotoxicity increase” value was 0.0534% (inactive).

Consider `CC[C@H](N)c1ccccc1`, for which the “cytotoxicity increase” value was 4.59% (inactive).

As for `COP(=O)(OC)O/C(C)=C/C(=O)N(C)C`, the “cytotoxicity increase” value is -6.41% (inactive).

Turning to `CC(O)CCl` (stereo not given), the “cytotoxicity increase” value is -7.75% (inactive).

In the case of `CCC1(c2cccc(O)c2)CCCCN(C)C1` (stereo not given), the “cytotoxicity increase” value was 8.61% [at 35.3 µM] (inactive).

Turning to `CCOc1cc(OP(=S)(OC)OC)nc(CC)n1`, the “cytotoxicity increase” value is -13.5% (inactive).

Turning to `Clc1nc(Cl)nc(Nc2ccccc2Cl)n1`, the “cytotoxicity increase” value is -4.12% (inactive).

For `CCN[C@@H](C)Cc1ccccc1`, the “cytotoxicity increase” value is -20.7% (inactive).

Turning to `C#CCOC(=O)/C=C(C)/C=C/CC(C)CCCC(C)C` (stereo not given), the “cytotoxicity increase” value was -5.64% (inactive).

On to `CC[C@H](O)C(C[C@H](C)N(C)C)(c1ccccc1)c1ccccc1`, for which the “cytotoxicity increase” value was -0.26% (inactive).

`CCC1(c2ccccc2)CCC(=O)NC1=O` (stereo not given): the “cytotoxicity increase” value is -10.6% [at 35.3 µM] (inactive).

For `CC(C)(C1CCC(O)CC1)C1CCC(O)CC1` (stereo not given), the “cytotoxicity increase” value is 3.31% (inactive).

In the case of `CCC(C)C(C)(COC(N)=O)COC(N)=O` (stereo not given), the “cytotoxicity increase” value is -15.3% [at 35.3 µM] (inactive).

Turning to `CCN1CCCC1CNC(=O)C(O)(c1ccccc1)c1ccccc1` (stereo not given), the “cytotoxicity increase” value is -2.91% [at 35.3 µM] (inactive).

`C[C@H]1CCCC(=O)CCC/C=C/c2cc(O)cc(O)c2C(=O)O1`: the “cytotoxicity increase” value was 10.5% [at 35.3 µM] (inactive).
